Target: TLN2 312-417 IRS (domain begin residue: 312, domain end residue: 417), Q9Y4G6
Assay: phage ELISA signal ratio (GST-PRM binding over GST background); higher = stronger binding of peptide-phage to the PRM
How it was run: (§1)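 Each value is the phage ELISA signal on the glutathione S-transferase (GST)-domain fusion divided by the signal on GST alone. Human peptide recognition domains were expressed in 96-well plates, fused to the C-terminus of GST, and selected against an M13 phage library carrying randomized, cysteine-free, glycine-flanked hexadecapeptides on the gene-8 major coat protein. After five selection rounds, approximately 48 individual clones from rounds 4 and 5 were tested by phage ELISA, and positive clones were sequenced.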

Chain of TLN2 312-417 IRS (domain begin residue: 312, domain end residue: 417), Q9Y4G6 (Q9Y4G6 whole entry): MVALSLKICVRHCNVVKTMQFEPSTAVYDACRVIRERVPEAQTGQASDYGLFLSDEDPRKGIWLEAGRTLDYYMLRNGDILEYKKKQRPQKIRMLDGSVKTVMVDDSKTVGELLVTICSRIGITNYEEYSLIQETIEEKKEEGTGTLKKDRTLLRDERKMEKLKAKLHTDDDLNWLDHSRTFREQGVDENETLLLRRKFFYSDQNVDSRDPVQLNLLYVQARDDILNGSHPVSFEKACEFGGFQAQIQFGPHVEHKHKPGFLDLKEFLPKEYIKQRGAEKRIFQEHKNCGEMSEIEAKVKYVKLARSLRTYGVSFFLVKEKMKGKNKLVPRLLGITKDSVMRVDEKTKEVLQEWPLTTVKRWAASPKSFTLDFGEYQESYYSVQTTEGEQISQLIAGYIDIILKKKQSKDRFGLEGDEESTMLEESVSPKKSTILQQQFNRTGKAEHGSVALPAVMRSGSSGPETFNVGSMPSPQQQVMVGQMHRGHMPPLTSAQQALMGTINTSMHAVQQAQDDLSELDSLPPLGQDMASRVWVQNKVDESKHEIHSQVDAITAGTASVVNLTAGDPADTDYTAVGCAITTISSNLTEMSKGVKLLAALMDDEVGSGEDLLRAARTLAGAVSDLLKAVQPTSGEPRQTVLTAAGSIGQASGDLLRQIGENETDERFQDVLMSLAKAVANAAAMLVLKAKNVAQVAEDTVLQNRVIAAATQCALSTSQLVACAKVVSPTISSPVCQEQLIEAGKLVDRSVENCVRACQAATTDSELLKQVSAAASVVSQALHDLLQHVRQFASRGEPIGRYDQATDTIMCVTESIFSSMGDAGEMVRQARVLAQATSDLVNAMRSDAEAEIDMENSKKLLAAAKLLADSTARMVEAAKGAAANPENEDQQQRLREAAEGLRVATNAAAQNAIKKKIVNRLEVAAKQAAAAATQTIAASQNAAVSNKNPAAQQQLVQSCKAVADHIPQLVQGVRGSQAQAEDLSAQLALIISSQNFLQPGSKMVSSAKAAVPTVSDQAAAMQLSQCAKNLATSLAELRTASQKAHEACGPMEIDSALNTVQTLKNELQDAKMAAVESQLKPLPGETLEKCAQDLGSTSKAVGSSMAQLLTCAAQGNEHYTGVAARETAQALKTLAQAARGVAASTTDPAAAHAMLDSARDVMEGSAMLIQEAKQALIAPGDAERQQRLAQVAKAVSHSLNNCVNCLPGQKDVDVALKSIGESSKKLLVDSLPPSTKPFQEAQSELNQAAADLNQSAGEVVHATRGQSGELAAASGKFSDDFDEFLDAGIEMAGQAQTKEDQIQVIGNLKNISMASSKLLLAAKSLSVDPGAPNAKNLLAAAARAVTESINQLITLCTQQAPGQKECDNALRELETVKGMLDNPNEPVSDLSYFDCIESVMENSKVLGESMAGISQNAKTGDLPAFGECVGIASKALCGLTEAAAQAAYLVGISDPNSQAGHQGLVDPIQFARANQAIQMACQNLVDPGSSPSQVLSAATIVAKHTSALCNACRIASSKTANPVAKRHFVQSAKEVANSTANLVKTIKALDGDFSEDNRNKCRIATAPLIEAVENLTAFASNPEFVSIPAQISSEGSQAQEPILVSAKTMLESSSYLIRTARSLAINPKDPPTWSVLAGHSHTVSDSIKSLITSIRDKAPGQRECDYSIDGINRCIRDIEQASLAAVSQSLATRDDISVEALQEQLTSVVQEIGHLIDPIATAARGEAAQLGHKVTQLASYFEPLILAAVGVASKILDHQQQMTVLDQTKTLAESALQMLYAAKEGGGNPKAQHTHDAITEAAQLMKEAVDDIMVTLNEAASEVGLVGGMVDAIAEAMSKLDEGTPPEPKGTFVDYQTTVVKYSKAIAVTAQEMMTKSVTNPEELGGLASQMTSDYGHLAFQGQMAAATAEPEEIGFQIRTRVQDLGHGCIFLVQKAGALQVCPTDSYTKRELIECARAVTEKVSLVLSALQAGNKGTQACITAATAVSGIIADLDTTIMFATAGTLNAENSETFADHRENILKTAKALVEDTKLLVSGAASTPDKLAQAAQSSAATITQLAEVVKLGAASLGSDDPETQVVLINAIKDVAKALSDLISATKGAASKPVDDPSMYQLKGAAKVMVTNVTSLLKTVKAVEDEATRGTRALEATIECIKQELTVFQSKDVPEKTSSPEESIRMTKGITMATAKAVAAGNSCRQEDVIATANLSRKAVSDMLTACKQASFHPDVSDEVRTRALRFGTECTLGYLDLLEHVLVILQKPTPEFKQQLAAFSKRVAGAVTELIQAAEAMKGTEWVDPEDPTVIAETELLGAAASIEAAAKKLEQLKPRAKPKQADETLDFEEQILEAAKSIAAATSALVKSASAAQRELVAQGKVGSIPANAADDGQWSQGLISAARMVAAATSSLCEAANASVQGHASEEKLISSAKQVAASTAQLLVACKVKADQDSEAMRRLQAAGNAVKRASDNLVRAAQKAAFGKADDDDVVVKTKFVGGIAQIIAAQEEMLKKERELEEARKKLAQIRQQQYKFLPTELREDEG

| Binder | phage ELISA signal ratio |
| --- | --- |
| WTASQYWVYEDGFIPG | 23.7 |

Target: TOM1 1-153 VHS (domain begin residue: 1, domain end residue: 153), O60784
Assay: as above
How it was run: as §1

Chain of TOM1 1-153 VHS (domain begin residue: 1, domain end residue: 153), O60784 (O60784 whole entry): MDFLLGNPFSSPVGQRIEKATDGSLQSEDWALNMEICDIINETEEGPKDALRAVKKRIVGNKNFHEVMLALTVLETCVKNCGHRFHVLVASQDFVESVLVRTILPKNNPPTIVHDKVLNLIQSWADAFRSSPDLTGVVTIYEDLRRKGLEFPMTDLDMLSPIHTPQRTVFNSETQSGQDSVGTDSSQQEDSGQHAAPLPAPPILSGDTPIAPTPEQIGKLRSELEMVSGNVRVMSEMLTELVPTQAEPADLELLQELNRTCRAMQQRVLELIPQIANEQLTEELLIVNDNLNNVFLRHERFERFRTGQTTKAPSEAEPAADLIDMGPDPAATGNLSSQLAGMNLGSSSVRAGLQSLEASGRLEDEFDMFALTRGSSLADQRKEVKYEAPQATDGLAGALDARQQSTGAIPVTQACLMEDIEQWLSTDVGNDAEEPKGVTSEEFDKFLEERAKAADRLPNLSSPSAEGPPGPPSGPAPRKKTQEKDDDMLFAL

| Binder | phage ELISA signal ratio |
| --- | --- |
| PWWLEYEMPITRESPV | 4.45 |
| EWWLSYDPHWVETISA | 5.42 |
| QVWWEAYEKRLHVETE | 8.09 |
| NSWWLDYEERATLHGD | 9.5 |

Target: T1, TOM1L1 1-150 VHS (domain begin residue: 1, domain end residue: 150), O75674
T1 chain: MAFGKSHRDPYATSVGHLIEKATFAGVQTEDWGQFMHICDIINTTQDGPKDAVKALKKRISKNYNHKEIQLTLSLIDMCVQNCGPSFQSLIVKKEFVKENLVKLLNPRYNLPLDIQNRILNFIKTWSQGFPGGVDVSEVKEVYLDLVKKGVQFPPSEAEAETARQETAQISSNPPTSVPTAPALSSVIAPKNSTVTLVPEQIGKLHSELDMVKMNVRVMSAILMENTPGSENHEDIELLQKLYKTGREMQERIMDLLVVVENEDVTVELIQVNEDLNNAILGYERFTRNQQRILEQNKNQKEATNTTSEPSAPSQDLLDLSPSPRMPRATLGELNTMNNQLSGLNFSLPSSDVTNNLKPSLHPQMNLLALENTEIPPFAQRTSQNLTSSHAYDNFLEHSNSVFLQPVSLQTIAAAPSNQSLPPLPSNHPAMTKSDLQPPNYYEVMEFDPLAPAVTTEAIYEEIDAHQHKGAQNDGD
Assay: as above
How it was run: as §1

| Binder | phage ELISA signal ratio |
| --- | --- |
| NNNWWMQWHVEEHEME | 4.26 |
| ADGWGWYENWVWPASM | 4.28 |
| VSEGQWRPSYLWWTDD | 4.64 |
| YQMSWMPSEIWWLNYV | 9.38 |
| WDEEDDHWWEHFFWFQ | 12.6 |
| DFTWLHSEKWWPEEWG | 14.3 |
| FVDWDIPSWWFQQVTS | 15.1 |
| DDHLWHPSFKWWDEYV | 15.8 |
| ETDKWVPSYLWWANYS | 16.8 |
| QHDWAPSYLWWDEWTM | 20.5 |
| LEWTWYDTWTWPEESQ | 22 |
| DMLDWSWTEEVELWFQ | 24.5 |
| IEWEWLDSKEWWPKEF | 32.5 |

Target: T2, TOM1L2 1-153 VHS (domain begin residue: 1, domain end residue: 153), Q6ZVM7
T2 chain: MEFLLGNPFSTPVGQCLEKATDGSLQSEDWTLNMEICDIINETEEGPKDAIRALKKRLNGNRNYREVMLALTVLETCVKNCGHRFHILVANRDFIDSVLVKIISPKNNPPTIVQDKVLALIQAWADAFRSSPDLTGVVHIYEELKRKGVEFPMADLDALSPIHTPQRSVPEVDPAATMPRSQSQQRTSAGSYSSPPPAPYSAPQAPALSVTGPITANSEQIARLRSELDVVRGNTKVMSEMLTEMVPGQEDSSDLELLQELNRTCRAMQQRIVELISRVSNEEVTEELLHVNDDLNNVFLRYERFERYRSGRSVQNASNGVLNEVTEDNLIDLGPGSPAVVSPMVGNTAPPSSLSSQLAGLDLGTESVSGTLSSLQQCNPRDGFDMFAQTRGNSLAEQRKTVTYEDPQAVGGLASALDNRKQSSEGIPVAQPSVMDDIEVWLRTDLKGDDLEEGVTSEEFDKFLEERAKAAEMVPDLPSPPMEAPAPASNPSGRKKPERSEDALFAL
Assay: as above
How it was run: as §1

| Binder | phage ELISA signal ratio |
| --- | --- |
| YQDWDWDPEMKRMVVS | 4.04 |
| LPPHWFDEMYSITAMY | 7.51 |
| TEMWTPAQQALWAYIT | 8.79 |
| MMFAGLGTPNPYEVTT | 16.9 |
| IEIPWTQEFIQHWTQG | 18.4 |
| KWNDDDWWTYFVSQVE | 20.3 |
| GLASYFADNYHLIFSE | 22.4 |
| AFENNQQAILQYMMDV | 22.7 |
| QTPLEAFWEAYDSISW | 23.1 |
| DRKLSQQELALWAYII | 27.7 |

Target: T3, TRIM10 292-481 SPRY (domain begin residue: 292, domain end residue: 481), Q9UDY6
T3 chain: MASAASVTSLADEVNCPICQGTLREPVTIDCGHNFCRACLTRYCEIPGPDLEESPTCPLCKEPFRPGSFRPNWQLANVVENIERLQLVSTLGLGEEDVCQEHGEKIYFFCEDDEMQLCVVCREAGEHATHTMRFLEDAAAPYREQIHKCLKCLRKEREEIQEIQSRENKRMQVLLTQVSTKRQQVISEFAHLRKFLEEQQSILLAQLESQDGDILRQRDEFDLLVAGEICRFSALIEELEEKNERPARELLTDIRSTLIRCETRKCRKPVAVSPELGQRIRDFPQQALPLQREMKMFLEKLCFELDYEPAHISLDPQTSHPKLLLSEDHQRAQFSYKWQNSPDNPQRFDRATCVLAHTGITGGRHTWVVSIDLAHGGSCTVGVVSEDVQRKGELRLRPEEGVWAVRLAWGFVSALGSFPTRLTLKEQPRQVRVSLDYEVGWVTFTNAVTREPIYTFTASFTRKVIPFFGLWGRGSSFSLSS
Assay: as above
How it was run: as §1

| Binder | phage ELISA signal ratio |
| --- | --- |
| WEDGWLIPNAQDFQGM | 3.64 |

Target: T4, TRIM11 268-461 SPRY (domain begin residue: 268, domain end residue: 461), Q96F44
T4 chain: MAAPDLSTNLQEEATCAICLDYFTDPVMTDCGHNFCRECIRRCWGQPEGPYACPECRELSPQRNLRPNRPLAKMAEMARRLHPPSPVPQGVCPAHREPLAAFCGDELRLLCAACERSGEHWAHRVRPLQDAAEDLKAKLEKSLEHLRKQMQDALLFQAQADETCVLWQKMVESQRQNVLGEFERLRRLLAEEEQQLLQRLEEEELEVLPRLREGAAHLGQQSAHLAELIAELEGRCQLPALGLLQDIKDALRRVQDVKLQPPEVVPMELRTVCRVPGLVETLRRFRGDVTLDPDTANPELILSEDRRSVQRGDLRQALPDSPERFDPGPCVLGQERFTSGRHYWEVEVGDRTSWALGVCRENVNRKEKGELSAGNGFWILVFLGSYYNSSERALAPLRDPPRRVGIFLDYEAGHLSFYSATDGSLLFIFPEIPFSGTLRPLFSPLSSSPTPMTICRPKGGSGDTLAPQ
Assay: as above
How it was run: as §1

| Binder | phage ELISA signal ratio |
| --- | --- |
| PFTYYSSEMYPWYIFG | 11.1 |
| GFFQFQALPEWIVYMN | 12.6 |
| QFFLFQSAPSWVLQPI | 13.8 |
| KVNTFHFMDPPDWLTH | 14.3 |
| VGTFMFGEMPSWVVST | 19.6 |
| VFEFMDRADWPDWVMM | 20.4 |
| HRFVYMEQLPSWLFAV | 23 |
| TGNVFQFMDPPQWLTH | 29.9 |
| TELPFTYMTRIPSWVW | 30 |
| WYEDGWWTPHRMEQTR | 30 |
| ELTTFHFYKEAPVWVI | 31.5 |
| QVFWYPQAEEWPWFLD | 34.5 |

Target: TRIM21 268-465 SPRY (domain begin residue: 268, domain end residue: 465), P19474
Assay: as above
How it was run: as §1

Chain of TRIM21 268-465 SPRY (domain begin residue: 268, domain end residue: 465), P19474 (P19474 whole entry): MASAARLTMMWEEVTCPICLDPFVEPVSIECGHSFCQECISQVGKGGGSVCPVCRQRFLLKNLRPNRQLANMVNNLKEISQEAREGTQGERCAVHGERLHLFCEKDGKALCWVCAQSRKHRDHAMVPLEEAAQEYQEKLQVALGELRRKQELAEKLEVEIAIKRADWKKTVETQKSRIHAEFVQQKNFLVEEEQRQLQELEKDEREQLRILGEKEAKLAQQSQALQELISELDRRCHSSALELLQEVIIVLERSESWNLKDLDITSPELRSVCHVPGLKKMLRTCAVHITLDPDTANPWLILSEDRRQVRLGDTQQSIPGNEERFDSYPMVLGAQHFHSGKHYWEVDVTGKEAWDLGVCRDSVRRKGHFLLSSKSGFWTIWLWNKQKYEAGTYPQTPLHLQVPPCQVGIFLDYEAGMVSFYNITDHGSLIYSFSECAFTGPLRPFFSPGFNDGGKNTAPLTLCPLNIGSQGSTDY

| Binder | phage ELISA signal ratio |
| --- | --- |
| FEDGWMYQDFLKAPET | 14.1 |
| MHDDLDWVHHMAVPQV | 27.1 |
| WEMTLMEEAWATKFEV | 29.9 |

Target: TRIM25 439-630 SPRY (domain begin residue: 439, domain end residue: 630), Q14258
Assay: as above
How it was run: as §1

Chain of TRIM25 439-630 SPRY (domain begin residue: 439, domain end residue: 630), Q14258 (Q14258 whole entry): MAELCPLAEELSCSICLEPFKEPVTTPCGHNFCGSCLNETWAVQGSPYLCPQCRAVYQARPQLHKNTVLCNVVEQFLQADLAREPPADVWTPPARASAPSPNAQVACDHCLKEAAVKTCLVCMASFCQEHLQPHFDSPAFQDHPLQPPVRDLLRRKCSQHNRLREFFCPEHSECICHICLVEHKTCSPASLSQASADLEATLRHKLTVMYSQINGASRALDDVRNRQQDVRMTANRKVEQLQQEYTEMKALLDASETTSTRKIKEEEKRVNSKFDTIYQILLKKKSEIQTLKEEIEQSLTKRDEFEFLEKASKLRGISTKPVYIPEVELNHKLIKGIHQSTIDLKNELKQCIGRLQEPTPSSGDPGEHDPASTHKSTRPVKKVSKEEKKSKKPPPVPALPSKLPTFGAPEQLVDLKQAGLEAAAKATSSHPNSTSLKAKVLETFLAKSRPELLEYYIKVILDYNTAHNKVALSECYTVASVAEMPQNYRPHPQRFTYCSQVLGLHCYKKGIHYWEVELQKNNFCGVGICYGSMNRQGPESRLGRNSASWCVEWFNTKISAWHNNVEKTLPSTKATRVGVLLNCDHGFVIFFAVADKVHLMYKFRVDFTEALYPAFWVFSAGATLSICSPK

| Binder | phage ELISA signal ratio |
| --- | --- |
| FEDGWMYQDFLKAPET | 9.36 |
| MDWYDMYGTTWDMIPG | 10.7 |
| WDDGFMEYGALPHEQM | 12.3 |
| VVGDGMAFERWFQDFE | 14.5 |
| MPDGWWDQYSWEHIAE | 15.7 |
| TVFWDGMYDWPVEMDI | 21 |
| FETPWQIEDVWGMAGF | 27.1 |

Target: TRIM30 281-496 SPRY (domain begin residue: 281, domain end residue: 496)
Assay: as above
How it was run: as §1

| Binder | phage ELISA signal ratio |
| --- | --- |
| WDWQTDYGYWEDFVPV | 4.08 |
| DVIPWDTWNFWREQDF | 9.37 |

Target: T5, TRIM39 319-514 SPRY (domain begin residue: 319, domain end residue: 514), Q9HCM9
T5 chain: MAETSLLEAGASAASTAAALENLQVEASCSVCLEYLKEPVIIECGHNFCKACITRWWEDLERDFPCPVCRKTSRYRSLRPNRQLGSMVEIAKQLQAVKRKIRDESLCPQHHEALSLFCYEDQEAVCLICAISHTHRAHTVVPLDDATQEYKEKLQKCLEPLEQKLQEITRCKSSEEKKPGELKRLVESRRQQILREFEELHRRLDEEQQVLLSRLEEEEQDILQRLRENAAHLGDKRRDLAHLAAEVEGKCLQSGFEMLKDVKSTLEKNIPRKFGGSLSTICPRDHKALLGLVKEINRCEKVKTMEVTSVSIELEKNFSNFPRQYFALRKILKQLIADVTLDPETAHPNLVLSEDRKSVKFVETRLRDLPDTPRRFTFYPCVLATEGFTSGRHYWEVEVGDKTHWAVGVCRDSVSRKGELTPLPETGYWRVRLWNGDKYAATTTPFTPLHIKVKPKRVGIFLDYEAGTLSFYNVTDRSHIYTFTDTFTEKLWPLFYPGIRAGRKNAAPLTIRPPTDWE
Assay: as above
How it was run: as §1

| Binder | phage ELISA signal ratio |
| --- | --- |
| GWYEMEGWGMPKDIET | 3.7 |

Target: TRIM7 324-511 SPRY (domain begin residue: 324, domain end residue: 511), Q9C029
Assay: as above
How it was run: as §1

| Binder | phage ELISA signal ratio |
| --- | --- |
| LERKIAWAQQLWKYFV | 6.97 |
| GLVYYDVPFDFGVIDW | 13.2 |
| MTMDFHPDWWDVADQW | 29.6 |

Target: T6, TSG101 1-145 UEV (domain begin residue: 1, domain end residue: 145), Q99816
T6 chain: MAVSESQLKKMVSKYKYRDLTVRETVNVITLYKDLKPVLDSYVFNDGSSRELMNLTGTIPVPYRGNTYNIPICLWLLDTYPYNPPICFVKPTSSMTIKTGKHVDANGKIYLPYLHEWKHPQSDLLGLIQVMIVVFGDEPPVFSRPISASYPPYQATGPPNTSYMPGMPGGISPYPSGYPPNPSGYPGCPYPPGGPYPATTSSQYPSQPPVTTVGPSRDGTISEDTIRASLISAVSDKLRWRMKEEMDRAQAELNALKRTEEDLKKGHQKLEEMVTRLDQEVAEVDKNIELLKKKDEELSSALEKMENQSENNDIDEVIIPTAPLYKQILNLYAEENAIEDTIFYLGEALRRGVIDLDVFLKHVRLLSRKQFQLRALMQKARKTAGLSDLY
Assay: as above
How it was run: as §1

| Binder | phage ELISA signal ratio |
| --- | --- |
| FPYNPHWDMLQQETTV | 3.09 |

From the supplement of paper PMC7724964
